Among the data in publication PMC7826789 (International Journal of Molecular Sciences, 2021) are Kinases covered values, retold here.

For the molecule `COc1cc2c(cc1OC)C(=C(Nc1ccccc1)c1cccc(CN)c1)C(=O)N2` [BIBF0846CL], the Kinases covered result with PDGFRB is given as “PDGFRB”.
As to `NS(=O)(=O)c1cccc(-c2ccc3nccc(-c4cccc(S(N)(=O)=O)c4)c3c2)c1` [GW867253], the Kinases covered entry in the assay on PI4KB was “PI4KB”; in the assay with PIK3CG, “PIK3CG”.
With `CC(C)N1CCN(Cc2cnc(-c3cc(-c4cccc5[nH]ccc45)cc4[nH]ncc34)o2)CC1` [GSK2269557], in the assay on PIK3CD, the Kinases covered result was “PIK3CD”.
Take `COc1cc2ncn(-c3cc(O[C@H](C)c4ccccc4Cl)c(C(N)=O)s3)c2cc1OC` [GSK237701A]: in the assay with PDGFRB, the Kinases covered entry is listed as “PDGFRB”.
Same read-out and setting: then `Cn1ccc2ncnc(Oc3ccc(NC(=O)Nc4ccccc4)cc3)c21` [TPKI-69], with “PDGFRB”.
Consider `CN(C)C(=O)/C(C#N)=C/c1ccc(-c2nc3cnc4[nH]ccc4c3n2C2CCCCC2)o1` [FM-381], for which, in the assay on PIK3C2G, the Kinases covered result was “PIK3C2G”.
Regarding `Cc1c(Cn2c(C)c(C)n3c(=O)cc(N4CCOCC4)nc23)cccc1C(F)(F)F` [GSK2328680], the Kinases covered entry with PIK3CB is given as “PIK3CB”.
Consider `COc1ccc(-c2cc3c(C)nc(N)nc3n([C@H]3CC[C@H](O)CC3)c2=O)cn1` [PFE-PKIS 40], for which the Kinases covered entry in the assay with PI4KB is reported as “PI4KB”; in the assay with PIK3C2B it was “PIK3C2B”; in the assay on PIK3C2G, “PIK3C2G”; with PIK3CB, “PIK3CB”; in the assay on PIK3CD, “PIK3CD”; with PIK3CG, “PIK3CG”.
On to `O=c1cc(N2CCOCC2)nc2n(Cc3ccccc3F)ccn12` [GSK2297428], for which the Kinases covered entry in the assay with PIK3C3 is “PIK3C3”.
With `COc1ccc(-c2cc3c(C)nc(N)nc3n([C@H]3CC[C@H](OCCO)CC3)c2=O)cn1` [PFE-PKIS 29], the Kinases covered result in the assay with PI4KB is “PI4KB”; in the assay on PIK3C2B it was “PIK3C2B”; in the assay with PIK3C2G, “PIK3C2G”; with PIK3CB it was “PIK3CB”; in the assay with PIK3CD it was “PIK3CD”.
As to `Cc1c(Cn2ccn3c(=O)nc(N4CCOCC4)cc23)cccc1C(F)(F)F` [GSK2336394], the Kinases covered entry in the assay with PIK3CB is given as “PIK3CB”.
Take `FC1=CC(C3=NC2=CC(OC)=C(OC)C=C2C(N[C@H]4[C@H]([C@](C)(O)C)CNC4)=N3)=C(O)C=C1.Cl.Cl` [CCT241533]: the Kinases covered entry in the assay with PHK is “PHK”.
`CC(C)N1CC(=O)N(C)c2cnc(Nc3cccc(S(=O)(=O)CCN4CCOCC4)c3)nc21` [BI00009348]: the Kinases covered entry in the assay with PIK3CG was “PIK3CG”.
With `CNS(=O)(=O)c1ccc(N(C)C)c(Nc2ncnc3cc(OC)c(OC)cc23)c1` [GSK114], the Kinases covered entry in the assay on PDGFRB is recorded as “PDGFRB”.
For `Cc1nnc(-c2ccc3occ(-c4ccc(S(C)=O)cc4)c3c2)[nH]1` (stereo not drawn) [TPKI-85], in the assay with PIK3C3, the Kinases covered entry is on record as “PIK3C3”.
In the case of `Cc1c(Cn2c(C)nn3c(=O)cc(N4CCO[C@H](C)C4)nc23)cccc1C(F)(F)F` [GSK2373690], the values for the Kinases covered entry in the assay with PIK3CB and in the assay with PIK3CG were “PIK3CB” and “PIK3CG”, respectively.
Consider `CC(C)C(=O)N[C@@H]1CCN(C(=O)Nc2nc3c(s2)-c2nc(-c4ccccc4Cl)ncc2CC3)C1` [BI00047804], for which, in the assay on PIK3CG, the Kinases covered entry is reported as “PIK3CG”.
Take `CC[C@@H]1CO[C@H](C(=O)Nc2ccccc2)CN1c1cc(-c2ccc3c(N)n[nH]c3c2)nc(NC)n1` [GSK2376236]: in the assay on PDPK1, the Kinases covered entry is “PDPK1”.
With `COc1ncc(-c2cc(-c3ncc(CN4C[C@@H](C)O[C@@H](C)C4)o3)c3cn[nH]c3c2)cc1NS(C)(=O)=O` [GSK2292767], the Kinases covered result with PIK3CD is on record as “PIK3CD”.
For `O=C(Nc1ccccc1)Nc1cccc(Oc2ccc3nccn3n2)c1` [TPKI-39], the Kinases covered entry in the assay with PDGFRB is reported as “PDGFRB”.
For `CNc1nc(-c2ccc3c(N)n[nH]c3c2)cc(N2C[C@@H](C(=O)Nc3ccccc3)CC[C@H]2C)n1` [GSK2298859], the Kinases covered entry in the assay with PDPK1 is on record as “PDPK1”.
Take `Cc1ccc(NC(=O)Nc2ccccc2F)cc1-c1ccc(C(=O)Nc2ccncc2)cc1` [GSK1398477]: in the assay on PDGFRB, the Kinases covered entry is given as “PDGFRB”.
